High-throughput results deposited in PubChem BioAssay by National Center for Advancing Translational Sciences (NCATS).
This is a sample that favours compounds with a hit; in the whole collection about 2.9% have one here.
a7 integrin act: integrin-mediated muscular dystrophy alleviation activation; alpha7betagal myoblasts, beta-gal FDG fluorescence, 48 h; Potency, µM (top dose mostly 38.3 µM), actives largely listed as activators; 350,000 compounds, 0.064% hits; further: nearly all actives have a fitted effect of over 60% in size
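Alpha7betagal+/- myoblasts (passage 13) were plated 16-24 hr, then exposed to compounds (1:260 dilution of DMSO stock) for 48 hours at 37C. After MPER lysis, β-galactosidase reporter activity was read as FDG fluorescence (ex 480/em 540) after 30 minutes.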
DRD3 antagonist: D3 dopamine receptor (human) antagonism | max response, negative = inhibition, % | AID 652054 | D3R cells, DiscoveRx beta-arrestin luminescence, antagonist mode; active compounds read low | P35462 | 360,000 compounds, 2.5% hits; in the data active means max response below about -50%; inconclusive means no clear call, values can overlap the other calls
Target sequence (P35462 whole entry, looked up): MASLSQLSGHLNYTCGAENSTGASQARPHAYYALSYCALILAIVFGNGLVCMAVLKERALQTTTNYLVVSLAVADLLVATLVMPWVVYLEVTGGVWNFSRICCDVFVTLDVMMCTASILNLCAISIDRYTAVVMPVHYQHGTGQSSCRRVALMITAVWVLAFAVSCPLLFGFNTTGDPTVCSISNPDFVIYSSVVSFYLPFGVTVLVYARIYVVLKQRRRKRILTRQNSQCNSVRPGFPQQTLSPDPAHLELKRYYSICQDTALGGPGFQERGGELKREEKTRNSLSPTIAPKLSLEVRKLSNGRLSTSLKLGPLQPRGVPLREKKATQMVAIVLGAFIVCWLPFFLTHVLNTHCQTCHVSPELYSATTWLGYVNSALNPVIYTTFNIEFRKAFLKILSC
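Cells plated overnight at 1500 cells/well, then exposed to library compounds with dopamine controls for 90 minutes at 37 degrees C. DiscoveRx reagent added for 30–60 minutes at room temperature; luminescence read, quantitative HTS format.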
mIDH1 inhibitor: inhibitors of human mutant IDH1 R132H. IDH1-R132H enzyme, NADPH consumption, diaphorase/resazurin fluorescence. Potency, µM (doses to about 76.6 µM), hits mostly inhibitors. 390,000 compounds, 0.093% hits. AID 602179; further: nearly all actives have a fitted effect of over 65% in size
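IDH1-R132H (0.5 ug/mL) preincubated 30 min with compound, then NADPH (0.016 mM) and alpha-KG (2 mM) added; 80 min at RT, pH 7.5. Remaining NADPH coupled via diaphorase/resazurin to fluorescence (540/590 nm); concentration-response curves normalized to no-enzyme control.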
DRD3 agonist: activates the human D3 dopamine receptor; 410,000 compounds, 0.58% hits; max activation, %; D3R DiscoveRx beta-arrestin cells, luminescence, 90 min; AID 652048; in the data active means max activation above about 30%
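Cells at 1500/well, incubated overnight, then treated with pinned compounds (dopamine as control) for 90 min at 37 degrees C. DiscoveRx reagent added for 30 - 60 minutes at room temperature; luminescence read.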
B2AR arrestin: recruits beta-arrestin to the human beta2-adrenergic receptor; P07550; beta-arrestin recruitment to beta2AR, cell-based reporter; Potency, µM (doses to about 46.1 µM), actives largely listed as activators; 330,000 compounds, 0.02% hits; AID 492947; further: nearly all actives have a fitted effect of over 65% in size
Of the large screens only hits and unclear results are named; the others gave an inactive call; ! = a repeat was not active. Unless noted, the call rests on the fitted dose curve; in most records, active means well fitted curve in the direction sought with a large enough effect; inconclusive means small, poorly fitted or top-dose-only effect, or another doubt; inactive means no such curve, though single readings can be large; an effect the other way counts as inactive or inconclusive.

CCOc1ccc(-c2nonc2NC(=O)COc2ccccc2)cc1	none (no result: a7 integrin act, DRD3 antagonist, B2AR arrestin)
OC(COc1ccc(Cl)cc1Cl)CN1CCc2ccccc2C1 (configuration not stated)	DRD3 antagonist -102.9
S=c1[nH]nc(-c2ccncc2)n1Cc1ccco1	none
CCCCN(CC)S(=O)(=O)c1ccc(C(=O)Nc2nnc(COC)o2)cc1	DRD3 antagonist -65
Cc1cc(=O)n(CC(=O)N2CCN(c3ccccc3F)CC2)c2c1c(C)nn2C	none (no result: a7 integrin act, DRD3 antagonist, B2AR arrestin)
CCc1ccc2c(c1)NC(c1cccnc1)=NC(c1ccc(C(C)(C)C)cc1)=N2	none (no result: a7 integrin act, DRD3 antagonist, mIDH1 inhibitor, B2AR arrestin)
Cc1cc(NS(=O)(=O)c2ccc(NC(=O)C(C(C)C)N3C(=O)c4ccccc4C3=O)cc2)nc(C)n1 (configuration not stated)	DRD3 antagonist -75.5
Cc1cc2c(c(=O)o1)C1O[C@](c3ccsc3)(Cc3ccccc31)O2	none (no result: a7 integrin act, DRD3 antagonist, mIDH1 inhibitor, DRD3 agonist)
O=S(=O)(c1cccs1)N1CCN(C/C=C/c2ccccc2)CC1	DRD3 antagonist inconclusive
Cc1ccc(-n2c(=O)[nH]c3cc(C(=O)NCCc4ccccc4)ccc3c2=O)cc1	none (no result: a7 integrin act, DRD3 antagonist, B2AR arrestin)
Cc1ccc(C2Nc3cccc4cccc(c34)N2)s1	a7 integrin act 3.2µM, DRD3 antagonist -61
CCn1c(SCCN2CCCCC2)nnc1-c1ccc(S(=O)(=O)N2CCOCC2)cc1	DRD3 antagonist -74
COc1ccc(-c2ccc(C)cc2)cc1[C@H]1[C@@H]2C=CCC[C@@]2(C)C(=O)N1Cc1ccccc1	DRD3 antagonist -55.7
O=S(=O)(Nc1ccc2c(c1)nc1n2CCN(Cc2ccccc2)C1)c1ccc(Cl)cc1	DRD3 antagonist -58
CS(=O)(=O)c1ccc(C(=O)OCC(=O)Nc2cccnc2Cl)cc1[N+](=O)[O-]	DRD3 antagonist -67.5
N#Cc1cccc(NC(=O)Cn2c3[n+](c4ccc(C(F)(F)F)cc42)CCCCC3)c1	DRD3 antagonist -74
CCC1Oc2ccccc2N(CC(=O)NCc2cc(OC)ccc2OC)C1=O (configuration not stated)	none (no result: a7 integrin act, DRD3 antagonist, B2AR arrestin)
Cc1cc(C)c(C)c(S(=O)(=O)N(C)C2CCN(C)CC2)c1C	DRD3 antagonist -77.1
CC1(C)C/C(=N\NC(=S)Nc2ccccc2F)c2cc(O)ccc2O1	DRD3 antagonist -53, B2AR arrestin inconclusive
Cc1ccc(OCCCCNC2CCCCC2)c(C)c1	DRD3 antagonist -79
CCN(c1ccc(NC(=O)COC(=O)c2cc3ccccc3oc2=O)cc1)C(C)C	none
CCOc1ccc(CCN2C(=O)C(=O)N([C@@H](Cc3ccccc3)CN3CCC[C@H]3CN3C(=O)C(=O)NC[C@@H]3Cc3ccc(O)cc3)C[C@@H]2Cc2ccc(O)cc2)cc1	none (no result: a7 integrin act, mIDH1 inhibitor, B2AR arrestin)
Cc1ccc(C)c(OCCCNC2CCCC2)c1C	DRD3 antagonist -73
CCOc1ccc(-c2nc(CSCC(=O)NCc3ccc(Cl)cc3)c(C)o2)cc1	DRD3 agonist 32 (no result: a7 integrin act, DRD3 antagonist, B2AR arrestin)
COCCCNC(=O)c1ccc2c3c(onc13)-c1ccccc1C2=O	DRD3 antagonist inconclusive
CC(C)c1nn2c(=O)cc(COC(=O)c3cccc(NC(=O)COc4ccc(F)cc4)c3)nc2s1	none (no result: a7 integrin act, DRD3 antagonist, B2AR arrestin)
COc1ccc(CCNC(=O)C(=O)NCC(c2ccco2)S(=O)(=O)c2cccs2)cc1 (configuration not stated)	none (no result: a7 integrin act, DRD3 antagonist, B2AR arrestin)
O=C(Oc1ccc(Cl)c2cccnc12)c1ccco1	DRD3 antagonist -138, B2AR arrestin inconclusive
CCCOc1ccc(C(=O)Nc2ccc(NC(=O)c3ccccc3)c(Br)c2)cc1	none (no result: a7 integrin act, DRD3 antagonist, B2AR arrestin)
COc1cc(COCC(O)CN2CCc3ccccc3C2)cc(OC)c1OC (configuration not stated)	DRD3 antagonist -84.7
CCN1CCN(P2(=O)C=C(c3ccccc3)OC(c3ccccc3)=C2)CC1	DRD3 antagonist -81
COc1ccccc1N1CCN(C(=O)CSc2nc3ccccc3nc2Cc2ccc(F)cc2)CC1	none (no result: a7 integrin act, DRD3 antagonist, B2AR arrestin)
COc1ccc(C(=O)c2c(-c3ccc(OC)cc3)oc3ccc(-c4cc(OC)c(OC)c(OC)c4)cc23)cc1	none (no result: B2AR arrestin)
O=C(Nc1ccc(Br)cc1)/C(=C/c1cccc([N+](=O)[O-])c1)NC(=O)C1CCCCC1	DRD3 antagonist -63
Cc1ccccc1CN1C(=O)c2ccccc2Sc2ccc(C(=O)NC3CCCC3)cc21	none (no result: a7 integrin act, DRD3 antagonist, B2AR arrestin)
Nc1nc(Sc2ccc([N+](=O)[O-])c3nonc23)c2[nH]cnc2n1	DRD3 antagonist -59.8 (no result: B2AR arrestin)
N#Cc1cccc(NC(=O)Cn2nc(Cc3ccncc3)c3ccccc3c2=O)c1	none (no result: a7 integrin act, DRD3 antagonist, B2AR arrestin)
COC(=O)[C@]1(Cc2ccccc2)N[C@H](CN(C)C(=O)Nc2ccccc2)[C@@H]2C(=O)N(C)C(=O)[C@@H]21	none
N=c1n(CCN2CCCCC2)c2ccccc2n1CC(O)COc1ccc(Cl)cc1Cl (configuration not stated)	none (no result: a7 integrin act, DRD3 antagonist, B2AR arrestin)
CCC(=O)N1CCN(c2ccccc2NC(=O)Cc2ccc(Cl)cc2)CC1	DRD3 antagonist -73.7
O=C(CCNS(=O)(=O)c1ccc(Br)s1)Nc1ccc(Cl)cc1	DRD3 antagonist -52
